Laboratory results taken from PubChem BioAssay.
The source made the active and inactive calls. Unless noted, how the calls were made is not given here.

Tests used:
[1] = system: Wnt5a (protein binding on small-molecule microarray); assay: Wnt5a binders on small-molecule microarray, primary screen, biophysical, 635/667 nm fluorescence (AID 1142); conditions: 635 nm fluorescence, higher = more signal;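 further: fluorescence read at 667 nm with signal to noise per printed feature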
[2] = cell viability in Huh7 cells, primary screen, cytotoxicity control for HCV replication inhibitor project, CellTiter-Glo luminescence, basal, 48 h (AID 1143); conditions: Huh7 HCV replicon, higher = more signal, called active from +8 up or from −8 down;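 further: Huh7 hepatoma cells carrying a hepatitis C replication reporter with no stimulus; test concentration not given here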
[3] = P. aeruginosa biofilm formation inhibitors, primary screen, PAO1 strain, BacTiter-Glo luminescence, LB-PBS (AID 1144); conditions: 12 h, higher = more signal
[4] = CREB reporter modulators without forskolin, primary screen, cell-based, PC12, CRE-LacZ reporter, unstimulated (AID 1145); conditions: no forskolin, luminescence, 4.5 h, higher = more signal, called active from +8 up or from −8 down
[5] = CREB reporter modulators under forskolin, primary screen, cell-based, PC12, CRE-LacZ reporter, forskolin-stimulated (AID 1146); conditions: luminescence, 4.5 h, higher = more signal, called active from +8 up or from −8 down;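 further: PC12 cells with 6xCRE LacZ reporter stimulated by forskolin 10 µM; beta-galactosidase reporter signal reflecting CREB driven transcription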
[6] = target: Streptavidin (Streptomyces avidinii) (UniProt P22629); assay: streptavidin binders on small-molecule microarray, primary screen, artefact control for SMM compound annotation, biophysical, 635/667 nm fluorescence (AID 1147); conditions: streptavidin binding, higher = more signal;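 further: signal reflects streptavidin binding to arrayed compounds as a control protein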
Streptavidin (Streptomyces avidinii), sequence (P22629 whole entry, looked up): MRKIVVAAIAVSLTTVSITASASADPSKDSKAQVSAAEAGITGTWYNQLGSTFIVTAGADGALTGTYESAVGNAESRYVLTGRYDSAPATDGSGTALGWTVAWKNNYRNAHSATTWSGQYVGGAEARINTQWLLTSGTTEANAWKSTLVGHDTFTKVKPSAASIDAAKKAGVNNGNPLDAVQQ

[7] = small-molecule binders of probe aInhba, primary screen, biochemical, small-molecule microarray, 635/667 nm fluorescence (AID 1148); conditions: higher = more signal;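 further: score merges 667nm spot fluorescence with signal-to-noise for antibody binding to printed compounds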
[8] = target: Torsin-1A (Homo sapiens) (UniProt O14656); assay: torsin A binders from cell lysate, primary screen, small-molecule microarray, wild-type, 635/667 nm (AID 1149); conditions: COS7 hTOR1A-WT lysate, 635 nm fluorescence, higher = more signal
Torsin-1A (Homo sapiens), sequence (O14656 whole entry, looked up): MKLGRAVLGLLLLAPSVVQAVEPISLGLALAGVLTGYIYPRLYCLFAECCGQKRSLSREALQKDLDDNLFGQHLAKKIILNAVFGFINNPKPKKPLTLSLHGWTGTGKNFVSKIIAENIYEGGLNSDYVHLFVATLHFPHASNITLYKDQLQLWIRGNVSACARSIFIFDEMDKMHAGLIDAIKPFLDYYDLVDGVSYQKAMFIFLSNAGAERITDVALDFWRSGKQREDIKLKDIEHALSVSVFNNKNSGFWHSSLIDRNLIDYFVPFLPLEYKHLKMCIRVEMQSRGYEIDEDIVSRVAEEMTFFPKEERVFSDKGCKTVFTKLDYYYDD

[9] = target: Torsin-1A (Homo sapiens) (UniProt O14656); assay: small-molecule binders of mutant TOR1A in lysate, primary screen, cell lysate, small-molecule microarray, COS7 lysate, 635/667 nm fluorescence (AID 1150); conditions: COS7 hTOR1A mutant lysate, 635 nm fluorescence, higher = more signal;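 further: score pools 667 nm emission and signal to noise measuring lysate protein binding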
[10] = system: Sonic hedgehog protein (Shh); assay: small-molecule binders of Shh protein, primary screen, biochemical, small-molecule microarray, 635/667 nm fluorescence (AID 1151); conditions: small-molecule microarray binding, 635 nm fluorescence; higher = more signal;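 further: Shh protein binding to compounds spotted on small-molecule microarray slides; score combines spot fluorescence intensity with signal-to-noise across triplicate slides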
[11] = E. coli DRC41 culture turbidity changes, primary screen, E. coli filamentation inducer project, strain DRC41, OD650, 48 h (AID 1152);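 further: E. coli MC1000 strain DRC41 lacking acrAB efflux pump and sulA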; conditions: E. coli DRC41 (acrAB sulA), higher = more signal, called active from +8 up or from −8 down
[12] = small-molecule binders of probe aLefty1, primary screen, biochemical, small-molecule microarray, 635/667 nm fluorescence (AID 1153); conditions: higher = more signal;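 further: score merges spot fluorescence with signal-to-noise ratio from the scanned slide images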
[13] = PSAC antagonists in infected red cells, primary screen, cell-based, P. falciparum Indochina, OD700, 1 h (AID 1154); conditions: P. falciparum Indochina infected RBC osmotic lysis, higher = more signal, called active from +8 up or from −8 down
[14] = PSAC antagonists in infected red cells, primary screen, cell-based, P. falciparum Indochina, OD700, 2 h (AID 1155);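 further: lysis reports solute entry through the parasite surface anion channel PSAC; channel blockers reduce lysis of infected cells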; conditions: P. falciparum Indochina infected erythrocytes, osmotic lysis OD700; higher = more signal, called active from +8 up or from −8 down
[15] = osmotic lysis modulators in infected erythrocytes, primary screen, PSAC antagonist project, cell-based, P. falciparum Indochina, OD700, 3 h (AID 1156); conditions: higher = more signal, called active from +8 up or from −8 down
[16] = PSAC antagonists in infected red cells, primary screen, cell-based, P. falciparum Indochina, OD700, 18 h (AID 1157); conditions: P. falciparum Indochina infected erythrocytes, osmotic lysis OD700, 18 h; higher = more signal, called active from +8 up or from −8 down
[17] = modulators of S6 phosphorylation in cells, primary screen, cell-based, A549, cytoblot, luminescence, serum-stimulated (AID 1158); conditions: A549 phospho-S6 cytoblot, 5 h, higher = more signal;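 further: serum-stimulated A549 lung adenocarcinoma cells; signal is phosphorylated S6 detected by cytoblot immunostaining with HRP secondary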
[18] = target: NADPH oxidase 2 (Homo sapiens) (UniProt P04839); assay: NOX2-dependent H2O2 signal modulators, primary screen, NOX inhibitor project, cell-based, HEK293-NOX2, PMA-stimulated, Amplex Red fluorescence (AID 1159); conditions: 45 min, higher = more signal, called active from +8 up or from −8 down; further: test concentration not given here
NADPH oxidase 2 (Homo sapiens), sequence (P04839 whole entry, looked up): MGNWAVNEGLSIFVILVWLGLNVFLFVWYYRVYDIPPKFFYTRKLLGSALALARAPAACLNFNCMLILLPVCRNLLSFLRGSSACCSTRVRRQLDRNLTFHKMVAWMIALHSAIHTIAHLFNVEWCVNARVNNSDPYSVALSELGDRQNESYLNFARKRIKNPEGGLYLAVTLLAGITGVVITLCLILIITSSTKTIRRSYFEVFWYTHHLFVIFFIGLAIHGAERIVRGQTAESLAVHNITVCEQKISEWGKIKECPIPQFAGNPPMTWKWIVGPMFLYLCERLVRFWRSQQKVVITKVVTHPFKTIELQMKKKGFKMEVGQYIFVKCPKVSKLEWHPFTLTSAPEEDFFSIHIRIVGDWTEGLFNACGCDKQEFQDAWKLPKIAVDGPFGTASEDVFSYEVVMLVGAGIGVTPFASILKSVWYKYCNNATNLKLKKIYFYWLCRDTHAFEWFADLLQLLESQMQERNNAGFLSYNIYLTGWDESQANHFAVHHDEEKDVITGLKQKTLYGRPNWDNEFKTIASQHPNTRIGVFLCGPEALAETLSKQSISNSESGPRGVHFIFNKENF

[19] = target: NADPH oxidase 4 (Homo sapiens) (UniProt Q9NPH5); assay: NOX4-dependent H2O2 signal modulators, primary screen, NOX inhibitor project, cell-based, HEK293-NOX4, tetracycline-induced, Amplex Red fluorescence (AID 1160); conditions: 45 min, higher = more signal, called active from +8 up or from −8 down
NADPH oxidase 4 (Homo sapiens), sequence (Q9NPH5 whole entry, looked up): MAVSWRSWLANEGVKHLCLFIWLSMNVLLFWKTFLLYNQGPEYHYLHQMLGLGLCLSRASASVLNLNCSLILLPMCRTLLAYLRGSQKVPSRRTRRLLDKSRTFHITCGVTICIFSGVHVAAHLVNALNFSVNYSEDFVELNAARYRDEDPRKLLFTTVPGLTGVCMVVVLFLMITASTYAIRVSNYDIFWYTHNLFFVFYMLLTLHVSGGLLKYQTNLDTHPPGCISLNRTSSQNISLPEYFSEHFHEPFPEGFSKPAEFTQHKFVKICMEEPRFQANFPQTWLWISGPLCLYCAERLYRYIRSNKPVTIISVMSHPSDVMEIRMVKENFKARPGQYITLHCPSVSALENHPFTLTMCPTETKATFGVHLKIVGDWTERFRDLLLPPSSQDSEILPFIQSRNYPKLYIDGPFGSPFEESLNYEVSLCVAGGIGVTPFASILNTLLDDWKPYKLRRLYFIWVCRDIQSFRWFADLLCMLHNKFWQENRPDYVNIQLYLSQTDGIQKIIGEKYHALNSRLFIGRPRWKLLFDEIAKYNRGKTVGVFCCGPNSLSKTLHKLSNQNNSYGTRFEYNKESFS

[20] = target: NADPH oxidase 5 (Homo sapiens) (UniProt Q96PH1); assay: NOX5-dependent H2O2 signal modulators, primary screen, NOX inhibitor project, cell-based, HEK293-NOX5, Amplex Red fluorescence (AID 1161); conditions: HEK293-NOX5, ionomycin, 45 min, higher = more signal
NADPH oxidase 5 (Homo sapiens), sequence (Q96PH1 whole entry, looked up): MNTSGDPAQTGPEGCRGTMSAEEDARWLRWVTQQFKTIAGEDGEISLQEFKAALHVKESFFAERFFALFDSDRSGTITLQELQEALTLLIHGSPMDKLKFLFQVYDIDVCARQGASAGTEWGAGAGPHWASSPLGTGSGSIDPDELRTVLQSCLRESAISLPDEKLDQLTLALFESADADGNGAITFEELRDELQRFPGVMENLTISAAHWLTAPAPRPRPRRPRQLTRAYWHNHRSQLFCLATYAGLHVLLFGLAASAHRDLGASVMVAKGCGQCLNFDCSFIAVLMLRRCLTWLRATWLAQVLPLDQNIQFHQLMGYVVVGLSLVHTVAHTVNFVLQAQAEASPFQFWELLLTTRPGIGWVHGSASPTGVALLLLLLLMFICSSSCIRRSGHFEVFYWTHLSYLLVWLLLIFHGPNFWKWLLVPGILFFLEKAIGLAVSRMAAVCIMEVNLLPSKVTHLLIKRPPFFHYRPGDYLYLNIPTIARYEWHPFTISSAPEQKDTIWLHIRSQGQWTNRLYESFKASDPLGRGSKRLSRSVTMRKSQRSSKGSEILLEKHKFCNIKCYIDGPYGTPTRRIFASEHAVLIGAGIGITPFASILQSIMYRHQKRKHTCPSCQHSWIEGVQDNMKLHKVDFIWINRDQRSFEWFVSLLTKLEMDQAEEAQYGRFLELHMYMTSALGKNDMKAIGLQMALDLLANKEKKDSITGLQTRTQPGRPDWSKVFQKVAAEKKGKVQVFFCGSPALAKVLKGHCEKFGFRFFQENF

CN(C)C(=O)[C@]1(CCS(=O)(=O)c2ccccc2)N=C(c2ccc(OCCCO)cc2)O[C@@H]1c1ccccc1
composite z-score [1]: 0.995
z-score [2]: -2.87 (inactive)
z-score [3]: -1.52 (inactive)
z-score [4]: 1.42 (inactive)
z-score [5]: 1.1 (inactive)
composite z-score [6]: 1.22
composite z-score [7]: 0.204
composite z-score [8]: 0.957
composite z-score [9]: 0.831
composite z-score [10]: -0.707
z-score [11]: 0.0024 (inactive)
composite z-score [12]: -0.0072
z-score [13]: 30.8 (active)
z-score [14]: 25.7 (active)
z-score [15]: 2.91 (inactive)
z-score [16]: 6.06 (inactive)
z-score [17]: 0.0637
z-score [18]: -0.461 (inactive)
z-score [19]: 1.52 (inactive)
z-score [20]: -2.3

Cc1ccc(N2C(=O)c3ccccc3[C@](C)(C(=O)NCc3ccccc3)[C@@H]2c2ccc(CO)cc2)nc1
composite z-score [1]: 0.135
z-score [2]: -2.21 (inactive)
z-score [3]: 0.493 (inactive)
z-score [4]: 0.351 (inactive)
z-score [5]: -1.32 (inactive)
composite z-score [6]: 0.0831
composite z-score [7]: 0.0561
composite z-score [8]: 0.197
composite z-score [9]: 0.185
composite z-score [10]: 0.547
z-score [11]: 0.465 (inactive)
composite z-score [12]: 0.205
z-score [13]: 2.01 (inactive)
z-score [14]: 0.161 (inactive)
z-score [15]: 0.385 (inactive)
z-score [16]: 0.305 (inactive)
z-score [17]: 0.389
z-score [18]: 0.37 (inactive)
z-score [19]: -1.75 (inactive)
z-score [20]: -0.583

CC(C)[C@H]1NC(=O)[C@@]23C(=O)N[C@@H](Cc4ccccc4)C2[C@H](C)[C@@]2(C)O[C@H]2C3/C=C/C/C=C\CNC(=O)[C@H](Cc2ccccc2)NC1=O (stereo not given in full)
composite z-score [1]: 0.566
z-score [2]: -2.56 (inactive)
z-score [3]: 1.12 (inactive)
z-score [4]: 1.57 (inactive)
z-score [5]: -0.513 (inactive)
composite z-score [6]: 0.852
composite z-score [7]: 0.0528
composite z-score [8]: 1.3
composite z-score [9]: 0.629
composite z-score [10]: 1.96
z-score [11]: -0.306 (inactive)
composite z-score [12]: 0.284
z-score [13]: 1.48 (inactive)
z-score [14]: 0.491 (inactive)
z-score [15]: 0.137 (inactive)
z-score [16]: 0.476 (inactive)
z-score [17]: -0.324
z-score [18]: 0.155 (inactive)
z-score [19]: 1.05 (inactive)
z-score [20]: 1.1

CCOC(=O)C=Cc1cc(F)ccc1O
composite z-score [1]: 0.139
z-score [2]: -4.58 (inactive)
z-score [3]: -0.557 (inactive)
z-score [4]: 0.276 (inactive)
z-score [5]: -0.804 (inactive)
composite z-score [6]: 0.761
composite z-score [7]: 0.0705
composite z-score [8]: 0.165
composite z-score [9]: 0.448
composite z-score [10]: -0.587
z-score [11]: -1.38 (inactive)
composite z-score [12]: 0.0355
z-score [13]: 16.6 (active)
z-score [14]: -0.347 (inactive)
z-score [15]: 0.782 (inactive)
z-score [16]: -1.23 (inactive)
z-score [17]: 0.684
z-score [18]: -4.77 (inactive)
z-score [19]: -3.25 (inactive)
z-score [20]: -4.14

COCC(=C=CC[C@@H](O)c1ccc(OCCO)cc1)CCO
composite z-score [1]: 0.0576
z-score [2]: -0.258 (inactive)
z-score [3]: -0.934 (inactive)
z-score [4]: 0.0986 (inactive)
z-score [5]: -0.482 (inactive)
composite z-score [6]: -0.471
composite z-score [7]: -0.0762
composite z-score [8]: 0.995
composite z-score [9]: 0.966
composite z-score [10]: 1.59
z-score [11]: 1.15 (inactive)
composite z-score [12]: 0.0391
z-score [13]: 6.19 (inactive)
z-score [14]: 0.492 (inactive)
z-score [15]: 1.32 (inactive)
z-score [16]: 0.381 (inactive)
z-score [17]: 0.357
z-score [18]: -2.03 (inactive)
z-score [19]: -0.406 (inactive)
z-score [20]: -0.727

C#C[C@@H](CC)O[Si](C#CCCCC#N)(C(C)C)C(C)C
composite z-score [1]: 0.162
z-score [2]: -0.667 (inactive)
z-score [3]: 0.132 (inactive)
z-score [4]: -0.868 (inactive)
z-score [5]: 4.95 (inactive)
composite z-score [6]: -0.0686
composite z-score [7]: -0.0762
composite z-score [8]: 0.491
composite z-score [9]: 1.69
composite z-score [10]: 0.473
z-score [11]: 0.527 (inactive)
composite z-score [12]: -0.117
z-score [13]: 1.58 (inactive)
z-score [14]: 1.14 (inactive)
z-score [15]: 0.186 (inactive)
z-score [16]: 0.676 (inactive)
z-score [17]: -0.336
z-score [18]: 1.03 (inactive)
z-score [19]: -0.222 (inactive)
z-score [20]: 1.31

COC(=O)[C@@]1(Cc2ccc(OC)cc2)[C@H]2c3cc(C(=O)N4CCCC4)n(Cc4ccc(S(C)(=O)=O)cc4)c3C[C@H]2CN1C(=O)c1ccccc1
composite z-score [1]: 0.21
z-score [2]: -0.86 (inactive)
z-score [3]: -0.0122 (inactive)
z-score [4]: -0.185 (inactive)
z-score [5]: -0.755 (inactive)
composite z-score [6]: 1.73
composite z-score [7]: 0.102
composite z-score [8]: 0.272
composite z-score [9]: 0.422
composite z-score [10]: -1.12
z-score [11]: -1.08 (inactive)
composite z-score [12]: 0.315
z-score [13]: 2.29 (inactive)
z-score [14]: 0.326 (inactive)
z-score [15]: 0.6 (inactive)
z-score [16]: 0.617 (inactive)
z-score [17]: -0.688
z-score [18]: 0.385 (inactive)
z-score [19]: -0.389 (inactive)
z-score [20]: -1.7

[N-]=[N+]=NC[C@H](Cc1ccccc1)NC(=O)c1ccccc1
composite z-score [1]: -0.022
z-score [2]: -0.34 (inactive)
z-score [3]: 0.138 (inactive)
z-score [4]: 0.6 (inactive)
z-score [5]: -0.308 (inactive)
composite z-score [6]: 0.148
composite z-score [7]: -0.0695
composite z-score [8]: 0.601
composite z-score [9]: 0.265
composite z-score [10]: -0.0168
z-score [11]: 1.44 (inactive)
composite z-score [12]: 0.0606
z-score [13]: 0.0465 (inactive)
z-score [14]: 0.872 (inactive)
z-score [15]: 0.264 (inactive)
z-score [16]: 0.432 (inactive)
z-score [17]: -0.282
z-score [18]: 0.192 (inactive)
z-score [19]: -0.441 (inactive)
z-score [20]: 0.122

COCC1=C2[C@@H](CCc3ccccc3)OB(O)C[C@@H]2[C@@H]2C(=O)N(C)C(=O)[C@@H]2C1
composite z-score [1]: -0.16
z-score [2]: 0.0876 (inactive)
z-score [3]: 0.0987 (inactive)
z-score [4]: -0.871 (inactive)
z-score [5]: 1.08 (inactive)
composite z-score [6]: 0.0675
composite z-score [7]: -0.113
composite z-score [8]: 0.607
composite z-score [9]: -0.0933
composite z-score [10]: 0.588
z-score [11]: -0.801 (inactive)
composite z-score [12]: 0.0355
z-score [13]: 1.4 (inactive)
z-score [14]: -0.301 (inactive)
z-score [15]: -0.793 (inactive)
z-score [16]: -0.015 (inactive)
z-score [17]: -0.1
z-score [18]: -0.116 (inactive)
z-score [19]: 0.762 (inactive)
z-score [20]: 0.217
